Source: PubChem BioAssay
PAX8 reporter – inhibitors of PAX8-driven TPO luciferase reporter, primary screen, RMG-I cells, single concentration; SteadyGlo, 24 h; inhibition, % at 12.6 µM; 360,000 tested, 1.2% active; AID 652154, 2013;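 active means mean replicate inhibition at least 60% with every replicate also reaching 60%; inconclusive means only one of the two criteria is met; inactive means mean below 60% and not all replicates reaching 60%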;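 further: luciferase light reporting Pax8 driven TPO promoter activity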
INS-1E GSIS act – GLuc luminescence reporter in INS-1E cells, primary screen for activators of glucose-dependent secretion of insulin. 370,000 tested, 0.61% active. INS-1E GLuc reporter insulin secretion, 2-3 h. activation, % at 16.6 µM;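 active means lowest replicate activation of at least 40%, so every replicate reaches that level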
EWS-Fli inh – EWS/Fli-driven NR0B1 reporter inhibitors, primary screen, A673 cells, NR0B1 luciferase, luminescence, MLPCN library. viability-normalised. inhibition, % at 12.6 µM. 350,000 tested, 0.67% active;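 active means mean inhibition of at least 50% after viability correction, with every replicate also passing that limit; inconclusive means mean reaches 50% but only one of two replicates passes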;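 further: firefly luciferase signal divided by Alamar Blue viability fluorescence both relative to DMSO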
F508del corr – F508del CFTR correction, initial screen, CFBE line, single point; activity (quench increase), % at 7.58 µM; 350,000 tested, 0.36% active; CFBE cells, YFP halide quenching; stimulated with forskolin plus potentiator P3; % fluorescence drop versus neutral controls;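 active means mean added fluorescence quench of at least 8% versus neutral control, with both replicates also reaching 8%; inconclusive means only one of the mean or replicate conditions met; inactive means mean below 8% and not both replicates reaching 8%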;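 further: cells transiently co-express mutant CFTR-F508del with the halide-sensitive YFP; corrector assay measuring rescue of mutant channel to the surface after 24 h compound exposure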
Env fusion inh – inhibitors of HIV-1 Env-driven cell-cell fusion, primary screen, HeLa-JRFL effector, CEM21 target cells, luciferase. inhibition, % at 12.3 µM. 360,000 tested, 1.1% active;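 active means mean replicate inhibition score of at least 50 and every replicate individually at or above 50; inconclusive means only one of the two criteria met; inactive means mean below 50 and not all replicates reaching 50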
PGC1a acetyl inh – inhibitors of PGC1a acetylation signal, primary screen, cell-based, U2OS, AlphaScreen, inhibitor mode; AlphaScreen anti-acetyl-lysine; with virally co-expressed GCN5 acetyltransferase; inhibition, % at 15.6 µM; 350,000 tested, 0.17% active;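 active means every replicate shows inhibition of at least 40%; inconclusive means mean inhibition at least 40% but some replicate below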
A number is an active result; n = inactive; u = inconclusive; x = no result given; [ ] = remark or other dose. Hits are enriched below; roughly 2.7% of the tested compounds scored in any of these assays.

SMILES	PAX8 reporter	INS-1E GSIS act	EWS-Fli inh	F508del corr	Env fusion inh	PGC1a acetyl inh
N#Cc1ccc(CN2CCN(C(=O)CNC(=O)Cc3cccc4ccccc34)CC2)cc1	n	n	n	n	71	n
CCCCCCCCN1C(=O)[C@H](CC(=O)NCc2cccc3ccccc23)C[C@@]2(C(=O)OC)CC(C)(C)CC=C12	n	n	n	n	58	x
CCC(=O)N[C@@H]1CC[C@@H](CC(=O)NCC2CCCCC2)O[C@H]1CO	n	n	n	n	n	n
NCCCn1c(C(=O)c2cc(Cl)c(N)c(Cl)c2)c2ccc(C(F)(F)F)cc2[n+]1[O-]	n	n	n	n	n	n
Cc1ccccc1S(=O)(=O)N1[C@H](CO)[C@@H](c2ccc(C#CC3CCCC3)cc2)[C@@H]1C#N	x	n	n	n	x	x
CCOC(=O)c1sc(NC(=O)c2c(CC)noc2C)nc1C	n	n	n	14	n	n
CC(C)COc1cccc(C(=O)Nc2ccc(S(=O)(=O)N3CCOCC3)cc2)c1	x	n	x	x	n	n
COCCNC(=O)/C(C#N)=C/C=C/c1ccccc1[N+](=O)[O-]	80	n	n	n	n	n
N#C[C@H]1[C@@H](c2ccccc2C2=CCCCC2)[C@@H](CO)N1C(=O)c1cccc(F)c1	x	n	n	n	x	n
CCCN1[C@H](C(=O)NC2Cc3ccccc3C2)[C@@H](CO)[C@@H]2Cn3c(ccc(C4=CCCC4)c3=O)[C@@H]21	x	n	n	n	x	x
COc1ccc2cc(-c3cc(C(=O)OCC(=O)NC4CCS(=O)(=O)C4)c4ccccc4n3)ccc2c1 (stereo not given)	n	91	x	x	n	x
CCCN1C(=O)/C(=C/c2ccc3c(c2)OCO3)NC1=S	n	n	n	n	n	x
COCC#Cc1cnc2c(c1)C(=O)N([C@H](C)CO)C[C@@H](C)[C@@H](CN(C)C(=O)c1cnccn1)O2	x	n	n	n	n	n
C[C@H]1CN([C@@H](C)CO)C(=O)c2ccccc2-c2ccccc2CO[C@@H]1CN(C)C(=O)c1ccncc1	x	n	x	x	x	x
COc1ccc2c(c1)CCc1c(C(=O)NCCc3ccc(OC)c(OC)c3)noc1-2	x	x	x	x	59	n
COc1ccc2c3c(n(C)c2c1)[C@@H](CO)N(C(=O)NC(C)C)CC31CCN(C(=O)NC(C)C)CC1	x	n	n	n	n	x
C[C@H]1CCCCO[C@H](CN(C)Cc2ccc(C(F)(F)F)cc2)[C@@H](C)CN([C@@H](C)CO)C(=O)c2cc(NS(=O)(=O)c3ccc(F)cc3)ccc2O1	89	n	n	n	68[16.7 µM]	n
O=C(CN(Cc1ccccc1)S(=O)(=O)c1ccc(F)cc1)NCc1cccnc1	x	n	x	9.0	n	x
C[C@H](CO)N1C[C@H](C)[C@H](CN(C)Cc2ccc(Cl)c(Cl)c2)Oc2ccc(NC(=O)CCCCCC(=O)Nc3ccccc3N)cc2CC1=O	67.5	n	n	n	n	n
O=S1(=O)CCO[C@H]2Cc3ccccc3[C@H]2N1Cc1cccc(F)c1	n	n	n	n	n	n
CCOc1ccc(C(=O)COC(=O)Cc2n[nH]c(=O)c3ccccc23)cc1	n	n	n	13	n	n
COc1ccc(CCNC(=O)c2cnc3scc(C)n3c2=O)cc1OC	n	61	n	n	n	n
CC(C)NC(=O)N(C)C[C@@H]1Oc2c(N)cccc2C(=O)N(C)C[C@@H]1C	x	n	x	x	x	x
O=S(=O)(N[C@@H]1CC[C@H](CCn2cc(-c3ccccn3)nn2)O[C@@H]1CO)c1cccc(F)c1	n	n	n	n	n	n
Cc1cccc(N2C(=O)N3[C@H](c4ccc(F)cc4)[C@@H]4C(=O)N(C5CCCCC5)C(=O)[C@@H]4[C@]3(Cc3ccc(Cl)cc3)C2=O)c1	n	n	n	n	91	n
SMILES	PAX8 reporter	INS-1E GSIS act	EWS-Fli inh	F508del corr	Env fusion inh	PGC1a acetyl inh
C[C@@H]1CN([C@@H](C)CO)C(=O)c2cc(NC(=O)Nc3ccc(C(F)(F)F)cc3)ccc2O[C@@H](C)CCCCO[C@H]1CN(C)Cc1ccc(Cl)c(Cl)c1	93	n	n	n	n	n
C[C@H]1CN([C@@H](C)CO)C(=O)c2cc(NC(=O)c3ccncc3)ccc2O[C@@H]1CN(C)C(=O)Nc1ccc(C(F)(F)F)cc1	n	n	n	n	n	n
CC(C)c1ccc2c(c1)[C@H]1OCC[C@H]1[C@@H](c1cccs1)N2	n	n	x	x	59	x
COC(=O)c1cc(C(=O)N2CCN(c3cccc(C)c3C)CC2)cc([N+](=O)[O-])c1	n	n	56	x	n	x
C[C@H]1CN([C@@H](C)CO)C(=O)c2cc(C#CC3(O)CCCC3)cnc2O[C@@H]1CN(C)C(=O)C1CCC1	n	n	n	n	n	n
CCOc1ccc(-c2cccc(NS(=O)(=O)c3ccccc3[N+](=O)[O-])c2)nn1	n	n	n	n	94	n
COc1ccc(S(=O)(=O)Nc2ccc3c(c2)C(=O)N([C@H](C)CO)C[C@@H](C)[C@@H](CN(C)S(=O)(=O)c2ccc(Cl)cc2)OCCCC[C@@H](C)O3)cc1	n	n	n	n	n	n
CCN(CC)CCn1c2c(c(SCC(=O)Nc3ccc(F)c(F)c3)nc1=O)CCC2	n	n	n	9.2	n	n
C[C@@H]1CN([C@H](C)CO)C(=O)c2cc(NS(=O)(=O)c3ccc(F)cc3)ccc2O[C@@H](C)CCCCO[C@@H]1CN(C)C(=O)Cc1ccccc1	n	n	n	n	n	n
Cc1ccc(S(=O)(=O)N2c3ccccc3-c3c(ssc3=S)C2(C)C)cc1	n	x	n	n	n	n
Cc1ccc(CNC(=O)C(=O)NCCC2CCCCN2S(=O)(=O)c2ccc(C)cc2)cc1 (stereo not given)	n	n	n	n	x	n
CCOc1ccc2oc(C(=O)N(C)CCc3ccc(OC)c(OC)c3)c(C)c2c1	n	50	n	n	n	n
COc1ccc(NC(=O)Nc2cccc3c2O[C@H](CN(C)S(=O)(=O)c2ccccc2)[C@H](C)CN([C@H](C)CO)C3=O)cc1	n	n	n	n	n	n
CC(/C=N/NC(=O)c1cccc([N+](=O)[O-])c1)=C\c1ccccc1	x	49	x	x	n	n
Cn1c(NCc2ccccc2)nc2c1c(=O)n(Cc1ccccc1)c(=O)n2C	x	n	x	x	n	x
COc1ccc(-c2onc(C)c2-c2ccc(C(=O)OC(C)C)o2)c(O)c1	x	x	x	x	x	74
O=C(NC[C@@H]1CC[C@H]2[C@H](CN2Cc2cc(-c3ccccc3)on2)O1)c1ccc2c(c1)OCO2	n	x	n	n	58[16.7 µM]	n
Cc1ccc(S(=O)(=O)Nc2ccc3c(c2)C(=O)N([C@H](C)CO)C[C@@H](C)[C@@H](CN(C)Cc2ccc(-c4ccccc4)cc2)O3)cc1	n	n	n	n	60[16.7 µM]	n
Cc1cccc(Cn2c(Cc3ccccc3)nc3ccccc32)c1	69	n	n	n	x	n
NCC[C@@H]1CC[C@@H](NS(=O)(=O)c2ccc(Cl)cc2)[C@@H](CO)O1	n	n	n	n	n	n
COc1ccc(Nc2oc(COc3ccc(Cl)cc3)nc2C#N)cc1	n	x	x	x	84	n
CCC(=O)N[C@@H]1CC[C@H](CC(=O)NCc2ccccc2F)O[C@@H]1CO	n	n	n	n	n	n
